Screens: PubChem, several laboratories
Compounds with a hit are over-represented: about 2.8% of the library has one in this group of screens.
Wnt act = activates Wnt/beta-catenin signaling in a reporter cell assay; 300,000 tested, 1.2% active; activator, plate reader; activation, % at 9.35 µM; AID 743398; in the data active = activation above about 30%, passing the limit was not always enough; inconclusive = no clear call, values can overlap the other calls;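 also: 0% = neutral control wells and 100% = positive control wells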
MITF TRPM1 HTS = increases MITF-driven TRPM1 promoter luciferase signal. activation, % at 12.5 µM. AID 588334. SK-MEL-5 TRPM1-promoter luciferase, 24 h; % of positive control, neutral wells = 0. 300,000 tested, 0.75% active;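 active = mean activation of at least 80% with every replicate also reaching 80%; inconclusive = mean reaches 80% but some replicate falls short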;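 also: 0% = neutral control wells and 100% = parthenolide positive control wells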
FXN GAA850 act = activators of GAA850 frataxin (FXN) promoter; HEK293 lucGAA850 FXN promoter luciferase reporter, 24 h; percent of 10 µM SAHA response; activation, % at 6 µM; 360,000 tested, 0.56% active;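 active = activation above the average of all compounds screened plus 3 SD, cutoff fixed separately per campaign, cut at about 7.5% in these data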;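 also: 0% = DMSO wells and 100% = 10 µM SAHA wells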
esBAF inh = inhibitors of esBAF chromatin remodeling in mouse ES cells; Bmi1-luciferase knock-in reporter, 24 h; 100% = twice the neutral-well signal; 350,000 tested, 2% active; reporter increase, % at 12.5 µM; in the data active = activation above about 40%; inconclusive = no clear call, values can overlap the other calls;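 also: 0% = median of the plate's neutral control wells and 100% = double that signal; a rise in the Bmi1 reporter signal indicates esBAF inhibition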
* = called active by the depositor; ? = inconclusive; nt = not tested or not shown.

SMILES | Wnt act | MITF TRPM1 HTS | FXN GAA850 act | esBAF inh
C[C@@H]1CN([C@@H](C)CO)C(=O)c2cccc(NC(=O)C3CCOCC3)c2O[C@@H]1CN(C)S(=O)(=O)c1ccc(Cl)cc1 | nt | nt | nt | 1
CCCN1[C@H](C(=O)NCCOC)[C@@H](CO)[C@@H]2Cn3c(ccc(-c4cccc(C(=O)N(C)C)c4)c3=O)[C@@H]21 | nt | nt | nt | -1
OC(c1ccc(F)c(F)c1)c1nc(-c2cnc3ccccc3c2)cs1 (stereo unspecified) | 21 | nt | 2 | 51*
COc1ccc(O)c(-c2cc(-c3ccccc3Cl)[nH]n2)c1 | 13 | nt | 4 | 74*
C/C(CC(=O)Nc1ccc(N(C)C)cc1)=N\NC(=O)c1ccccc1O | 2 | -4 | 1 | ?
CCc1ccc(C(=O)Nc2cc(C)on2)o1 | 9 | 73 | -1 | 51*
COc1cccc(-c2ccc(C3=CC(=O)CC(C)(C)C3=O)cc2)c1OC | 0 | nt | 0 | 16
O=C(O)CN1C(=O)/C(=C/C=C/c2ccccc2)SC1=S | 49* | 4 | 1 | nt
CN(C)CC(=O)Nc1ccc2c(c1)[C@@H]1C[C@H](CC(=O)NC3CCCCC3)O[C@@H](CO)[C@@H]1O2 | nt | nt | nt | 6
C[C@@H]1CN([C@@H](C)CO)C(=O)c2cc(-c3ccccc3)cnc2O[C@H]1CN(C)C(=O)NC1CCCC1 | nt | nt | nt | 0
O=C(NN=C1C2CC3CC1CC(Cl)(C3)C2)c1ccccn1 | nt | 8 | 5 | 48*
COc1ccc(NC(=O)Nc2ccccc2OC)cc1 | 16 | ? | 7 | 48*
Cc1ccc(S(=O)(=O)N(C)C[C@H]2Oc3ccc(N(C)C)cc3CC(=O)N([C@H](C)CO)C[C@H]2C)cc1 | nt | nt | nt | -1
Fc1ccc(N/N=C/c2ccncc2)c(F)c1 | 18 | 63 | 4 | nt
CN1C(=O)C2C=CC1C1C(=O)N(c3ccccc3)C(=O)C21 (stereo unspecified) | nt | 89* | 2 | 57*
COC(=O)c1ccc(CN2CCC(CO)(Cc3ccccc3Cl)CC2)cc1 | -1 | 3 | 2 | 0
COc1cc(/C=N/NC2=NCCCCC2)ccc1O | 0 | 13 | 0 | 3
C/C(=N/NC(=O)c1ccco1)c1ccc(NC(=O)c2ccc(F)cc2)cc1 | 48* | 54 | 2 | 89*
O=C(O)C[C@@H]1C=C[C@@H](NC(=O)c2ccccc2F)[C@@H](CO)O1 | nt | nt | nt | -6
Cc1ccc(-c2cc(C(=O)NCCN3CCOCC3)no2)cc1 | nt | 6 | -1 | 2
CC(C)NC(=O)c1ccc(-c2ccccc2C(F)(F)F)o1 | nt | 76 | 6 | 47*
O=C(NCCc1ccc(Cl)cc1)c1cc2ccccn2n1 | 10 | 18 | 1 | nt
CCc1ccc(N(C(=O)c2ccco2)C(C(=O)NC2CCCC2)c2ccco2)cc1 (stereo unspecified) | nt | 5 | 0 | 50*
C[C@@H]1CCCCO[C@@H](CN(C)Cc2ccc(Cl)c(Cl)c2)[C@H](C)CN([C@@H](C)CO)C(=O)c2cc(NS(=O)(=O)c3cn(C)cn3)ccc2O1 | nt | nt | nt | 9
COC(=O)C(Cc1c[nH]c2ccccc12)NC(=O)c1ccccc1Br (stereo unspecified) | 16 | nt | 3 | 53*
SMILES | Wnt act | MITF TRPM1 HTS | FXN GAA850 act | esBAF inh
Cc1cccc(NC(=O)CCNC(=O)c2ccc(Br)cc2)c1 | 11 | 64 | 1 | 54*
CC(C)c1ccc(OCC(=O)Nc2ccc(OC(F)(F)F)cc2)cc1 | nt | -11 | 1 | nt
CO[C@@H]1CC[C@H]2CCN(C)C(=O)[C@@H](C)[C@H](OC)CN(C)C(=O)c3cccc(C#N)c3OC[C@@H]1O2 | nt | nt | nt | 4
O=C(c1ccc2nc(Cc3cccc(Cl)c3)oc2c1)N1CCC(O)CC1 | 2 | -10 | 1 | nt
O=C(NC1CCCC1)c1noc2c1CCCCC2 | 43* | nt | 3 | nt
Cc1ccnc(NC(=O)COc2ccc3c(c2)CCC3)c1 | -19 | 42 | 4 | 53*
C[C@H]1CN([C@@H](C)CO)C(=O)c2cc(-c3ccc(F)cc3)cnc2O[C@H]1CN(C)Cc1ccc(F)cc1 | nt | nt | nt | 5
CO[C@@H](CN(C)C(=O)Nc1ccc(Cl)cc1)[C@@H](C)CN(Cc1ccccc1Cl)[C@H](C)CO | nt | nt | nt | -3
O=C(Nc1ccc(F)c(F)c1)c1ccc2c(c1)OCO2 | nt | 85* | 4 | 58*
CCNC(=O)C[C@@H]1CC[C@@H]2[C@@H](COc3ccc(NC(=O)NC(C)C)cc3C(=O)N2C)O1 | nt | nt | nt | 4
COc1ccc(C(O)c2nc(-c3ccc(C)c(C)c3)cs2)cc1 (stereo unspecified) | 0 | nt | 0 | 8
C[C@H](CO)N1C[C@H](C)[C@@H](CN(C)C(=O)c2ccccc2F)Oc2ncc(-c3ccc(F)cc3)cc2C1=O | nt | nt | nt | 0
CC(C)=CC(=O)Nc1ccc(Br)cc1 | -3 | 107* | 4 | 66*
Cc1ccc(-c2ccc(SCC(=O)NC3CCCC3)nn2)cc1 | 7 | 28 | 4 | nt
O=C(COC(=O)c1ccccc1Br)NC1CCCCCCC1 | -4 | 35 | 1 | nt
O=C(N/N=C/c1ccc([N+](=O)[O-])o1)c1sc2ccccc2c1Cl | 32* | -77 | -5 | nt
C[C@@H]1CN([C@H](C)CO)C(=O)c2cc(NC(=O)CCC(F)(F)F)ccc2O[C@@H]1CN(C)Cc1ccc2c(c1)OCO2 | nt | nt | nt | -7
CCC(=O)Nc1cccc(NC(=O)c2ccc(Br)cc2)c1 | 6 | 15 | 2 | nt
O=C(CCN1C(=O)C2CCCCC2C1=O)Nc1nc2ccc(F)cc2s1 (stereo unspecified) | ? | 37 | 1 | -32
O=C(N/N=C/c1ccccn1)c1sc2ccccc2c1Cl | 0 | nt | 13* | 30
O=C1C2C3C=CC(O3)C2C(=O)N1N=Cc1cccc2ccccc12 (stereo unspecified) | -2 | 11 | 3 | 46*
COC(=O)C(Cc1ccc(OC(=O)c2ccccc2Cl)cc1)N1Cc2ccccc2C1=O (stereo unspecified) | nt | 48 | 6 | 44*
O=C(Nc1cccc(Cl)c1)N1CCN(Cc2ccccc2)CC1 | 7 | ? | 5 | 74*
CCc1ccc2[nH]c(C(=O)Nc3ccc(Br)c(C)n3)cc2c1 | 16 | 66 | 1 | 44*
Cc1ccsc1C(=O)N/N=C/C=C/c1ccccc1[N+](=O)[O-] | nt | 44 | 2 | 45*
SMILES | Wnt act | MITF TRPM1 HTS | FXN GAA850 act | esBAF inh
CC(=O)c1c(C)[nH]c(C(=O)OCC(=O)NCc2cccs2)c1C | 17 | 19 | 2 | 55*
COc1cccc(N=c2oc3ccccc3cc2-c2nc3ccccc3[nH]2)c1 | 47* | -11 | -2 | -18
O=C(Nc1nc2ccccc2[nH]1)c1cc(F)cc(F)c1 | 22 | 50 | 3 | -2
CN(C)CCCNC(=O)C[C@@H]1CC[C@@H]2[C@H](COC[C@@H](O)CN2C(=O)c2ccncc2)O1 | nt | nt | nt | -7
Cc1ccc(-n2nnc(-c3cc4ccccc4nc3Cl)n2)cc1 | 1 | nt | 4 | 45*
c1ccc(OCCSc2nc3ccccc3o2)cc1 | nt | 50 | 3 | 87*
COC(=O)c1ccc(NC(=O)c2ccc(OC(C)=O)c(OC)c2)cc1 | -1 | 49 | 4 | 50*
COCC(=O)Nc1ccc2c(c1)OC[C@@H](C)N(C(=O)Cc1ccccn1)C[C@@H](C)[C@@H](OC)CN(C)C2=O | nt | nt | nt | 0
CC(=O)N1CCc2c(sc(NC(=O)c3ccc([N+](=O)[O-])o3)c2C#N)C1 | 67* | -93 | 2 | nt
Cc1cc(OCC(=O)N(C)C2CCCCC2)ccc1Cl | 60* | 39 | 4 | 4
CCCc1ccc2oc(C(=O)N(C)Cc3ccn[nH]3)c(C)c2c1 | 7 | 44 | 6 | 75*
CC(=O)N=C(N)Sc1nc2ccccc2[nH]1 | 61* | nt | 6 | 69*
Cc1ccc(-c2csc(N/N=C/c3ccco3)n2)c(C)c1 | nt | 44 | -5 | 69*
